Experimental data from PubChem BioAssay (NCATS).
Results filed as inconclusive are left out. Entries that show only a call come without a potency. Active and inactive are the calls of the source. Calls follow the shape of the dose curve; as a rule, active = well fitted cell-killing curve with a large enough effect; inconclusive = small, poorly fitted or top-dose-only effect; inactive = flat fitted curve, though single readings scatter.

Test: qHTS of pediatric cancer cell lines to identify multiple opportunities for drug repurposing: Primary screen for U-2 OS cells (AID 1347096); also: nearly all actives have a fitted effect of over 50% in size
Conditions: U-2 OS viability, CellTiter-Glo luminescence, 48 h; series mostly up to 46 µM
Source text: Drug repurposing or repositioning has been offered as a strategy for drug development in oncology programs. This approach has special potential for childhood cancers and other rare or orphan diseases, where the expected return on new drug development has been a disincentive to pharmaceuticals.
In this project we exploit the poly-pharmacology of drugs to discover new indications via phenotypic screening of a panel of 19 well-characterized cell lines derived from solid tumors seen in children and adolescents. The goal is to identify approved drugs with previously unrecognized anticancer properties that has the potential to reveal new mechanisms and biological processes involved in carcinogenesis or drug resistance. We employed a titration-based paradigm (quantitative high-throughput screening or qHTS), where all compounds were tested at multiple concentrations for their effect on cell viability. Concentration-response curves (CRCs) were derived directly from the primary screen, and both potency and efficacy values were used to identify compounds with robust bioactivity profiles. We screened the NIH Chemical Genomics Center (NCGC) Pharmaceutical Collection (NPC) and Mechanism Interrogation Plate (MIPE) small molecule collections of approved and investigational compounds against these cell lines; and measured metabolically active cells after 48 hours of compound treatment as a proxy for cell viability.
Assay Submitter: Nathalia J. Martinez, National Center for Advancing Translational Sciences, National Institutes of Health, Rockville, MD, USA; email: natalia.martinez@nih.gov
[1] Shen, M et al. Quantitative high-throughput phenotypic screening of pediatric cancer cell lines identifies multiple opportunities for drug repurposing. Oncotarget 2017 Dec 19;9(4):4758-4772. PMID 29435139.
The cells were obtained from University of North Carolina (UNC), Pediatric Preclinical Testing Program (PPT), and Coriell Institute (CI).
qHTS cell viability assay:
Cells were assayed in growth media at a density of 500-1,000 cells/well. Five microliters of cells were dispensed into 1,536-well, white, solid-bottom, TC-treated plates (Greiner Bio One) using a multidrop dispenser and incubated at 37 degrees C, 5% CO2, under a humidified atmosphere for 5 hours. Twenty-three nanoliters of compounds and controls (neutral control DMSO or positive control bortezomib at final concentration of 2.3 µM) were subsequently transferred by Kalypsys pintool. For primary screens, the MIPE collection was tested at 11-point dilutions (final concentrations range from 0.78 nM to 46 µM) and the NPC collection at 8-point dilutions (final concentrations range from 0.59 nM to 46 µM). Compounds tested in follow-up screens were assayed at 11-point dilutions. Cells were incubated for 48 hours, followed by addition of 3 µL of CellTiter-Glo (Promega). After a 15 min incubation at room temperature, samples were analyzed for luminescence intensity using a ViewLux High-throughput CCD imager equipped with clear filters.

| Structure (SMILES) | Potency | activity change, negative = cytotoxic |
| --- | --- | --- |
| CCCN(CCC)C(=O)C(CCC(=O)OCCCN1CCN(CCOC(=O)Cc2c(C)n(C(=O)c3ccc(Cl)cc3)c3ccc(OC)cc23)CC1)NC(=O)c1ccccc1 (stereo not given) | inactive | – |
| CC(C)(C)c1nnc(NS(=O)(=O)c2ccccc2)s1 | inactive | – |
| CCC1(c2cnc[nH]2)Cc2ccccc2C1 | inactive | – |
| C[C@H]1C[C@H](O)c2ccsc2S1(=O)=O | inactive | – |
| OCCc1ccccc1 | inactive | – |
| CCCC(=O)c1cc(O)c(O)cc1O | inactive | – |
| C/C(=C(/OCCOc1ccc(Cl)cc1)c1ccc(Cl)cc1Cl)n1ccnc1 | inactive | – |
| O=C(NN1CCCC1)NS(=O)(=O)c1ccc(Cl)cc1 | inactive | – |
| CC(C)(c1ccc(O)cc1)c1ccc(O)cc1 | inactive | – |
| CC(=O)O[C@@H]1C(=O)O[C@@H]2[C@H]1OC(=O)[C@@H]2OC(C)=O | inactive | – |
| NCC[C@H](O)C(=O)N[C@@H]1C[C@H](N)[C@@H](O[C@H]2O[C@H](CN)[C@@H](O)[C@H](O)[C@@H]2O)[C@H](O)[C@@H]1O[C@H]1O[C@H](CO)[C@@H](O)[C@H](N)[C@@H]1O | – | 14.2% [at 0.597 µM] (inactive) |
| O=C(c1ccco1)N1CCNCC1 | inactive | – |
| O=C1[C@@H]2[C@H]3CC[C@H](C3)[C@@H]2C(=O)N1CCCCN1CCN(c2ncccn2)CC1 | inactive | – |
| CCN1CCCC1CN (stereo not given) | inactive | – |
| CC(C)(C)CC(=O)OCC(=O)[C@@]1(O)CC[C@H]2[C@@H]3CCC4=CC(=O)C=C[C@]4(C)[C@H]3[C@@H](O)C[C@@]21C | inactive | – |
| CC1(C)S[C@@H]2[C@H](NC(=O)C(c3ccccc3)S(=O)(=O)O)C(=O)N2[C@H]1C(=O)O (stereo not given in full) | inactive | – |
| CO[C@]1(NC(=O)CSC(F)F)C(=O)N2C(C(=O)O)=C(CSc3nnnn3CCO)CO[C@H]21 | inactive | – |
| Cc1ccc(C(=O)C(=O)O)cc1C | inactive | – |
| COc1ccc2nc(SCc3ncc(C)c(OC)c3C)[nH]c2c1 | inactive | – |
| CSc1ccc(/C=C2/C(C)=C(CC(=O)O)c3cc(F)ccc32)cc1 | inactive | – |

| Structure (SMILES) | Potency | activity change, negative = cytotoxic |
| --- | --- | --- |
| NC(=O)NS(=O)(=O)c1ccc(Cl)cc1 | inactive | – |
| CC(=O)CC/C=C(\C)CC/C=C(\C)CC/C=C(\C)CCC=C(C)C | inactive | – |
| Nc1nc(=O)n([C@@H]2O[C@H](CO)[C@@H](O)[C@@H]2F)cc1I | inactive | – |
| OCCCc1ccccc1 | inactive | – |
| CCCCCOc1ccc(C2SC(=O)NC2=O)cc1OCC (stereo not given) | inactive | – |
| CN1N=C(C(N)=O)CCC1=O | inactive | – |
| O=C(CO)[C@@H](O)[C@H](O)[C@@H](O)CO | inactive | – |
| Cc1onc(-c2c(Cl)cccc2Cl)c1C(=O)Cl | inactive | – |
| COc1ccc2c(c1)CCCC2=O | inactive | – |
| CCCOc1ccc2c(c1)CC[C@@H]1[C@@H]2CC[C@]2(C)C(OC)CC[C@@H]12 (stereo not given in full) | inactive | – |
| C[C@H]1C[C@H]2[C@@H]3CCC4=CC(=O)C=C[C@]4(C)[C@H]3C(=O)C[C@]2(C)[C@@]1(O)C(=O)CO | inactive | – |
| NC(=O)NC1N=C([O][Al])NC1=O (stereo not given) | inactive | – |
| COC(=O)c1cc(Cl)c(NC(C)=O)cc1OC | inactive | – |
| COCCc1ccccn1 | inactive | – |
| COc1ccc(/C(C)=C/C(=O)O)c(OC)c1 | inactive | – |
| Nc1ccc(C(=O)OCC(O)CO)cc1 (stereo not given) | inactive | – |
| CC(C)C(=O)OCc1cccc(OC(=O)[C@@H]2N3C(=O)[C@@H](NC(=O)Cc4ccccc4)[C@H]3SC2(C)C)c1 | inactive | – |
| C=CCOc1cc(Cl)ccc1C(=O)NCCN(CC)CC | inactive | – |
| N#CC1(c2ccc(F)cc2)CCC(=O)CC1 | inactive | – |
| C[N+]1(CC2COC(c3ccccc3)(c3ccccc3)O2)CCCCC1 (stereo not given) | inactive | – |
